From the OligoGym collection

Each sequence was assayed against MYL4 (assay: pooled miR-30 sensor sort-seq; sequence = guide strand). Conditions: shRNA.
Also: reference of the scale not given here.

Question: For ATCTTCATCTCTCCAGTCGGGG, which sensor-assay potency score (higher = more potent) is on record?
Answer: The sensor-assay potency score (higher = more potent) was -0.885.

Question: With AAGTCTATCTTTACACTCTTGG as the sequence, how does the sensor-assay potency score (higher = more potent) read?
Answer: The sensor-assay potency score (higher = more potent) was -0.446.

Question: TGAACTCTTCAATCTGGTCGGC was tested. Which sensor-assay potency score (higher = more potent) did it give?
Answer: The sensor-assay potency score (higher = more potent) was 0.0317.

The sequences below were run against MYNN in the same assay as above. Conditions: shRNA.

Question: TTTGAGATAGTCAGCAGCCTGA was tested. Which sensor-assay potency score (higher = more potent) did it give?
Answer: The sensor-assay potency score (higher = more potent) was -0.243.

Question: With TTATGTATTCTCATGTGCCTTC as the sequence, how does the sensor-assay potency score (higher = more potent) read?
Answer: The sensor-assay potency score (higher = more potent) was 0.676.

Question: TAAATTTTTAATATCTGTGTAA was tested. Which sensor-assay potency score (higher = more potent) did it give?
Answer: Its sensor-assay potency score (higher = more potent) is -0.492.

Question: With TTTGAGATGACTTTTTCGCTAA as the sequence, how does the sensor-assay potency score (higher = more potent) read?
Answer: The sensor-assay potency score (higher = more potent) was -0.185.

Question: For TGCTTCTGTAGATCGCACCAAA, which sensor-assay potency score (higher = more potent) is on record?
Answer: Its sensor-assay potency score (higher = more potent) is -1.32.

Question: With TTGAGATTGCTAGAAGTCGCAA as the sequence, how does the sensor-assay potency score (higher = more potent) read?
Answer: The sensor-assay potency score (higher = more potent) was -0.134.

Question: TAACAGTGTGCACAATATCTTG was tested. Which sensor-assay potency score (higher = more potent) did it give?
Answer: The sensor-assay potency score (higher = more potent) was -1.2.

Question: For TTGACCTCAACAATGTATCTGA, which sensor-assay potency score (higher = more potent) is on record?
Answer: The sensor-assay potency score (higher = more potent) was 0.54.

Question: Which sensor-assay potency score (higher = more potent) does the source give for TTTCTGAAATCCATCAGCCTTC here?
Answer: The sensor-assay potency score (higher = more potent) was -0.541.

Question: For TCGATTATTATAATCTCGCAGA, which sensor-assay potency score (higher = more potent) is on record?
Answer: Its sensor-assay potency score (higher = more potent) is -0.633.

Question: TTTTTCTTCACCATGATGCATG was tested. Which sensor-assay potency score (higher = more potent) did it give?
Answer: Its sensor-assay potency score (higher = more potent) is -0.931.

Question: How did the sensor-assay potency score (higher = more potent) turn out when TTATTTGTGCAACTTGTTCTAC was run?
Answer: Its sensor-assay potency score (higher = more potent) is 0.0284.

The sequences below were run against MYO1A in the same assay as above. Conditions: shRNA.

Question: With TTGTCTAAGACGTTTGTGGATG as the sequence, how does the sensor-assay potency score (higher = more potent) read?
Answer: Its sensor-assay potency score (higher = more potent) is -0.839.

Question: How did the sensor-assay potency score (higher = more potent) turn out when TAGTCCACCTTTGTCCACGGTA was run?
Answer: The sensor-assay potency score (higher = more potent) was -0.661.

Question: How did the sensor-assay potency score (higher = more potent) turn out when TTGAGCTGCTTCACTAATCGGG was run?
Answer: Its sensor-assay potency score (higher = more potent) is 0.105.

Question: TAAGACATCACCAGCTTGCTGG was tested. Which sensor-assay potency score (higher = more potent) did it give?
Answer: Its sensor-assay potency score (higher = more potent) is -0.216.

Question: TAAATCTTCTGTATGAGTGTGG was tested. Which sensor-assay potency score (higher = more potent) did it give?
Answer: The sensor-assay potency score (higher = more potent) was 0.504.

Question: TTCCTCTTGCTCTTCTTTCAGG was tested. Which sensor-assay potency score (higher = more potent) did it give?
Answer: Its sensor-assay potency score (higher = more potent) is -0.825.

Question: For TTTTTGTAGCGTAGCTTGCTGT, which sensor-assay potency score (higher = more potent) is on record?
Answer: The sensor-assay potency score (higher = more potent) was -0.784.

Question: TTCTCCTTGAACCTCACTGAGA was tested. Which sensor-assay potency score (higher = more potent) did it give?
Answer: The sensor-assay potency score (higher = more potent) was -1.61.

Question: With TTGATTCGATTCACTATCCAGT as the sequence, how does the sensor-assay potency score (higher = more potent) read?
Answer: The sensor-assay potency score (higher = more potent) was -0.284.

Question: TTGTCGAATCTCCTCCTCCGAG was tested. Which sensor-assay potency score (higher = more potent) did it give?
Answer: The sensor-assay potency score (higher = more potent) was -0.993.

Question: How did the sensor-assay potency score (higher = more potent) turn out when TAGCACTTGTCGAATCTCCTCC was run?
Answer: The sensor-assay potency score (higher = more potent) was 0.419.

The sequences below were run against MYO1D in the same assay as above. Conditions: shRNA.

Question: With TTGTTCTGAACCTCCTTGGAGT as the sequence, how does the sensor-assay potency score (higher = more potent) read?
Answer: Its sensor-assay potency score (higher = more potent) is -0.407.

Question: TTGTTCTTGCTTCAGAACCAGC was tested. Which sensor-assay potency score (higher = more potent) did it give?
Answer: The sensor-assay potency score (higher = more potent) was -1.43.

Question: With TTGAGCACAGGATTTGAACTGT as the sequence, how does the sensor-assay potency score (higher = more potent) read?
Answer: Its sensor-assay potency score (higher = more potent) is 0.338.

Question: With TTCAAGAAACATTTCATCGGTG as the sequence, how does the sensor-assay potency score (higher = more potent) read?
Answer: The sensor-assay potency score (higher = more potent) was 0.501.

Question: Which sensor-assay potency score (higher = more potent) does the source give for TTAAGTAAGATGATCCTTGGAG here?
Answer: Its sensor-assay potency score (higher = more potent) is 0.286.

Question: Which sensor-assay potency score (higher = more potent) does the source give for TTTCTCAACCATATCTGTCTTA here?
Answer: The sensor-assay potency score (higher = more potent) was 0.187.

Question: TATAGTTGTAGGATGAAAGGGA was tested. Which sensor-assay potency score (higher = more potent) did it give?
Answer: Its sensor-assay potency score (higher = more potent) is 0.615.

Question: For TAGATGTTCAACAACTTGTAAG, which sensor-assay potency score (higher = more potent) is on record?
Answer: Its sensor-assay potency score (higher = more potent) is -1.57.

Question: With TTCAAAACTGTTGTTGTCGAAG as the sequence, how does the sensor-assay potency score (higher = more potent) read?
Answer: Its sensor-assay potency score (higher = more potent) is -0.485.

Question: For TTAGTTTCTTGACAGCCTCTTT, which sensor-assay potency score (higher = more potent) is on record?
Answer: The sensor-assay potency score (higher = more potent) was -0.583.

Question: For TAGTAGAGAGCAATTCTGCTAT, which sensor-assay potency score (higher = more potent) is on record?
Answer: The sensor-assay potency score (higher = more potent) was 0.00249.

The sequences below were run against MYO1F in the same assay as above. Conditions: shRNA.

Question: Which sensor-assay potency score (higher = more potent) does the source give for TTCTTGACAAAGACCTTGGTGC here?
Answer: The sensor-assay potency score (higher = more potent) was 0.169.

Question: TTCCGGTACATGTTGTCCGTGA was tested. Which sensor-assay potency score (higher = more potent) did it give?
Answer: Its sensor-assay potency score (higher = more potent) is 0.0719.

Question: TAGCACTCAGAGTCTCACCAAA was tested. Which sensor-assay potency score (higher = more potent) did it give?
Answer: The sensor-assay potency score (higher = more potent) was -0.917.
